Experimental findings from PubChem BioAssay AID1851 (National Center for Advancing Translational Sciences (NCATS), 2009) are described below.

The AC50 is the concentration at which the activity in the assay is half-maximal.

The campaign covered roughly 16,000 compounds. About 2,600 (16%) were called active. Not shown: some 20% with an inconclusive outcome. Calls come from the whole dose curve; as a rule, active = well fitted curve in the direction sought with a large enough effect; inconclusive = small, poorly fitted or top-dose-only effect, or effect the other way; inactive = no such curve, though single readings can be large or run the other way. These entries were drawn from the full list.
% is set by controls: 0 for no effect and ±100 for the full control effect.

The target of the assay is Cytochrome P450 2D6 (Homo sapiens) (UniProt P10635). In words: Cytochrome panel assay with activity outcomes. To be noted: recombinant CYP, pro-luciferin dealkylation, luminescence, p450-cyp2d6; series mostly up to 57.1 µM.
Sequence of Cytochrome P450 2D6 (Homo sapiens) (P10635 whole entry, looked up): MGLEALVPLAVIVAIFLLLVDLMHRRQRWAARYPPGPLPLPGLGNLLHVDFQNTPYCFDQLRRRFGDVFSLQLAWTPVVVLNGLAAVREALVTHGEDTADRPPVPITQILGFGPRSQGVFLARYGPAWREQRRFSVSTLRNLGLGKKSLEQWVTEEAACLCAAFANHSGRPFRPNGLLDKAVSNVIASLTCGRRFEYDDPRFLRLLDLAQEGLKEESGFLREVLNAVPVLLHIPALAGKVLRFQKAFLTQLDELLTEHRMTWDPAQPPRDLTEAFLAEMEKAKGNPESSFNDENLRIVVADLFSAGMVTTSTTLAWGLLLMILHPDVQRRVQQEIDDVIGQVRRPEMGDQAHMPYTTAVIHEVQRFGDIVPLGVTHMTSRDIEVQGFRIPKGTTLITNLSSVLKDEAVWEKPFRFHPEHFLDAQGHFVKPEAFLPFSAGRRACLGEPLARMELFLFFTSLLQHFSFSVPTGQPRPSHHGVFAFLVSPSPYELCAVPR
Regarding `O=C(O)C[C@H](NC(=O)CP(=O)(O)O)C(=O)O.[NH-][C@@H]1CCCC[C@@H]1[NH-].[Pt]`, the activity, negative = inhibition is 7.2% [at 11.4 µM] (inactive).

With `CN1CCN(S(=O)(=O)c2cc([N+](=O)[O-])ccc2N2CCCCCC2)CC1`, the AC50 result is “inactive”.

As for `CN(C)Cc1ccccc1-c1nc(NC2CC2)c2ccccc2n1`, the AC50 is 3.98 µM (active). With `COc1nc(/C(N)=N/O)nc(N2CCCCC2)n1`, the AC50 result is “inactive”. For `COc1ccc(NC(=O)N2CCCC3(CCN(C(=O)c4ccco4)CC3)C2)cc1`, the AC50 entry was “inactive”. As to `CC(C)CC1NC(=S)N(C2CCCCC2)C1=O` (configuration not stated), the AC50 result was “inactive”. Consider `CC(C)CC(=O)Nc1ccccc1-c1nnn(CC(=O)N2CCc3ccccc3C2)n1`, for which the AC50 entry is “inactive”. Same read-out and setting: under `O=C1/C(=C\c2ccc(Br)o2)SC(=Nc2ccccc2)N1c1ccccc1` stands “inactive”; under `CC(C)(C)c1ccc(O)c(CN(Cc2cc(C(C)(C)C)ccc2O)C2CCCCC2)c1`, 0.501 µM (active).

For the compound `O=P(O)(O)CCP(=O)(c1ccccc1)c1ccccc1`, the AC50 entry was “inactive”.

As to `CC(=O)OC[C@@H]1O[C@H](C/C=N\O[C@@H](C)CN2CCCc3nc(C)c(C)cc32)C=C[C@@H]1OC(C)=O`, the AC50 is 3.16 µM (active). Still for that read-out and setting: then `CCNc1ncc2nc(-c3cc(F)cc(F)c3)c(=O)n(CCC#N)c2n1`, with 0.0631 µM (active). As to `COCCNC(=O)/C(C#N)=C/c1ccc(-c2ccc(OC)cc2[N+](=O)[O-])o1`, the AC50 result is “inactive”. Turning to `Cc1cc(Cl)ccc1NC(=O)CN1CCC(C(O)(c2ccccc2)c2ccccc2)CC1`, the AC50 was 14.1 µM (active). The same measure, in the same setting: then `CCOC(=O)C1CCCN(C(=O)c2cc3nc(-c4ccc5c(c4)OCO5)cc(C(F)(F)F)n3n2)C1` (configuration not stated), with “inactive”; and `O=c1cnc2cnc(Nc3ccccc3)nc2n1Cc1cccs1`, with “inactive”; and `Cc1cc(Oc2ccc(-c3ccccc3)cc2)nc(N2CCOCC2)n1`, with “inactive”. Turning to `O=S(=O)(O)[C@@H](CO)c1ccccc1` (tested in a mixture with another compound), the activity, negative = inhibition is 14% [at 11.4 µM] (inactive). Regarding `COC(=O)c1sccc1NC(=O)CSc1cc(Cl)ccc1Cl`, the AC50 result is “inactive”. For `Cn1c(C(=O)O)c(CC(=O)NCC2COc3ccccc3O2)c2ccccc21` (configuration not stated), the AC50 entry is “inactive”. The same measure, in the same setting: then `C[C@@]1(C(=O)O)NCCc2cc(O)c(O)cc21`, with “inactive”; and `COc1cccc(-c2ccc3ncnc(NCc4cccnc4)c3c2)c1`, with 10 µM (active).

For the compound `O=C(N/N=C/c1ccco1)c1ccccn1`, the AC50 result was “inactive”. Same read-out and setting: under `CCCOc1ccc(C(=O)NNC(=S)NC(=O)c2cc(-c3ccccc3)nc3ccccc23)cc1` stands “inactive”; under `CN(C)c1ccc(-c2cncnc2N(C)Cc2ccco2)cc1`, 12.6 µM (active); under `O=C(COC(=O)COc1ccccc1)Nc1ccc(OC(F)(F)F)cc1`, “inactive”. `COC(=O)c1ccc2ccn(CC(=O)NC3CCCCC3)c2c1`: the AC50 result was “inactive”.

Consider `N#CCCn1c(=O)c(-c2cccc(C#N)c2)nc2cnc(Oc3ccccc3)nc21`, for which the AC50 result is “inactive”. Regarding `CON/C=C(\C=Nc1ccccc1)c1ncc(C(F)(F)F)cc1Cl`, the AC50 entry was “inactive”. Same read-out and setting: then `CC(C)CCNC(=O)C12CN(Cc3ccccc3)CC1C(c1cccc([N+](=O)[O-])c1)=NO2` (configuration not stated), with “inactive”; and `NC(=NCc1ccc(Cl)c(Cl)c1)NC(=O)c1nc(Cl)c(N)nc1N`, with 12.6 µM (active); and `O=C(O)c1cc(S(=O)(=O)N2CCCCC2)ccc1F`, with “inactive”. In the case of `CN(Cc1ccco1)c1ncncc1-c1ccccc1Cl`, the AC50 was 12.6 µM (active). On to `O=[N+]([O-])c1cc(/C=N/N2CCN(C3c4ccccc4-c4ccccc43)CC2)ccc1Cl`, for which the AC50 result is “inactive”. `O=C(Nc1nc(-c2ccccc2)cs1)c1ccc(Br)o1`: the AC50 entry is “inactive”. Regarding `O=Nc1ccc(NOC(=O)c2ccc(Br)cc2)cc1`, the AC50 entry is “inactive”.

For the compound `CCCC[C@@H]1C[C@H]1C(NC(=O)c1cccnc1)c1ccc(-c2ccccc2)cc1` (some centres not stated), the AC50 entry was “inactive”.

As for `CC1(C)OC(=O)C(=CNCC(O)c2ccccc2)C(=O)O1` (configuration not stated), the AC50 result is “inactive”. `COc1ccccc1NC(=S)NNC(=O)c1c(Cl)c(C)nn1C`: the AC50 entry was “inactive”.

Regarding `CC(/C=C/c1ccco1)=N/NC(=O)c1ccccc1Cl`, the AC50 result is “inactive”. As to `CCOc1ccc(/C(O)=C2/C(=O)C(=O)N(CCOCCO)C2c2cccnc2)cc1` (configuration not stated), the AC50 result was “inactive”.

Turning to `Nc1cc(Cl)nc(N/N=C/c2ccccc2[N+](=O)[O-])n1`, the AC50 result was “inactive”. In the case of `CCOC(=O)C(C)Sc1nnc(CNC(=O)c2ccc(OC)cc2)n1C1CCCCC1` (configuration not stated), the AC50 result is “inactive”. `Cc1ncc([N+](=O)[O-])n1CC(=O)NCc1ccccc1`: the AC50 entry is “inactive”.

As to `CCn1ccc(C(=O)NC2C(=O)N3C(C(=O)O)=C(C)CSC23)n1` (configuration not stated), the AC50 result was “inactive”. With `Cc1ccc(C(=O)N/N=C\c2cccn2C)cn1`, the AC50 entry was “inactive”. Regarding `COc1ccc(CNc2ncncc2-c2ccccc2CN(C)C)c(OC)c1`, the AC50 is 2.51 µM (active). For `N#CC(c1ccc(Cl)cc1)c1nc2ccccc2nc1C(F)(F)F` (configuration not stated), the AC50 entry is “inactive”. `Nc1ccc(-c2nc3c(Cl)c(N)ccc3[nH]2)cc1`: the AC50 entry is “inactive”. For `c1ccc(CCN2CCN=C2Cc2ccccc2)cc1`, the AC50 is 0.126 µM (active). Consider `Cc1ccc(-n2c(SCC(=O)NCc3ccco3)nc3sc4c(c3c2=O)CC(C)(C)SC4)cc1`, for which the AC50 is 2.82 µM (active). With `CN(C)C(=O)c1ccc(-c2ccc3ncnc(N4CCC(C(=O)O)CC4)c3c2)cc1`, the AC50 result is “inactive”.
